Results filed as inconclusive are left out. The source made the active and inactive calls. How the source made its calls: active means hit-call score of the fitted dose curve at least 0.9, where 1 is the maximum; inconclusive means response in the unintended direction; inactive means score below 0.9.

Chain of guinea pig Sigma Receptor, Non-selective Binding, SIGMAR1 (gene 100135589) (Q60492 whole entry, looked up): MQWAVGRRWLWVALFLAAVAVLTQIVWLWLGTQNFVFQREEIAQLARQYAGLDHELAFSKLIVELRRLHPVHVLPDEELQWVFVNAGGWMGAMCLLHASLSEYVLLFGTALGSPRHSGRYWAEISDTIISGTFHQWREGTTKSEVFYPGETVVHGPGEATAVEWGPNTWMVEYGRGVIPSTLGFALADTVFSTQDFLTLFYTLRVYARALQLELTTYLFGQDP
Chain of Nuclear receptor subfamily 1 group I member 2 (Homo sapiens) (O75469 whole entry, looked up): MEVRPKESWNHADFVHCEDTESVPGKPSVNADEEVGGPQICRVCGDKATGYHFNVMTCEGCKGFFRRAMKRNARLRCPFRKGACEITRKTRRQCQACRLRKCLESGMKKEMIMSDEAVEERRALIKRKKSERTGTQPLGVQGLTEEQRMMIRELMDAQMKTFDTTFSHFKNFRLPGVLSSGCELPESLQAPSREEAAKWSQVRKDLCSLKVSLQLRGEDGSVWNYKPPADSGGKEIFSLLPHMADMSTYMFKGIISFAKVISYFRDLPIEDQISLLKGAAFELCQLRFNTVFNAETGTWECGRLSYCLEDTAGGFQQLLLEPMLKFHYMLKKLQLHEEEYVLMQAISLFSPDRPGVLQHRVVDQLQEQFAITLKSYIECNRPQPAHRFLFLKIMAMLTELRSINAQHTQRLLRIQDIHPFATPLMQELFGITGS

For the first assay, the target named is Nuclear receptor subfamily 1 group I member 2 (Homo sapiens) (UniProt O75469). Briefly: NVS_NR_hPXR: NovaScreen (NVS) Nuclear Receptor Binding Assay for human Pregnane X Receptor (PXR) (AID 2283365).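 Further: a drop in FRET signal versus DMSO baseline means the compound binds.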 Put shortly:
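TR-FRET signal read at 2 h in a cell-free human PXR binding format. DMSO served as negative control and baseline; activity scored as signal loss. Single-concentration duplicate screen (25 uM), then concentration-response follow-up.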
Consider `CCCCCCCC[Si](OCC)(OCC)OCC`, for which the result was inactive.

For the compound `O=CCCCC=O`, the compound was called inactive.

Turning to `CC1(C)NC(=O)N(c2ccc([N+](=O)[O-])c(C(F)(F)F)c2)C1=O`, the call was inactive.

The next assay addresses guinea pig Sigma Receptor, Non-selective Binding, SIGMAR1 (gene 100135589) (UniProt Q60492). The assay is described as follows: NVS_OR_gSIGMA_NonSelective: NovaScreen (NVS) Nuclear Receptor Binding Assay for guinea pig Sigma Receptor, Non-selective Binding (AID 2283367). Summed up:
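Membranes from guinea pig brain incubated with radioligand and test chemical for 1 h, then filtered and scintillation-counted. Duplicate primary testing at 25 uM, with concentration-series follow-up for actives.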
By AC50 is commonly meant the concentration giving half of the maximal activity seen. In the case of `c1ccc(C[n+]2cccc3ccccc32)cc1`, the concentration at half-maximal activity (AC50) was 8140 nM (active).

In the case of `Clc1cc(Cl)c2c(c1)N=C1CCCCCN1C2`, the AC50 was 542 nM (active).

As for `COc1cccc([C@H](O)C2CCN(CCc3ccc(F)cc3)CC2)c1OC`, the AC50 was 290 nM (active).

For the compound `CCCCCCCCN(C)CCCCCCCC`, the AC50 was 212 nM (active).

In the case of `Cc1occc1C(=O)Nc1ccc(C(=O)N2CCC(F)(F)/C(=C\C(=O)N3CCC(N4CCCCC4)CC3)c3ccccc32)cc1`, the AC50 was 2930 nM (active).

As for `O=C1c2ccccc2C(=O)N1CCc1noc(-c2ccc(CN3CCCCCC3)s2)n1`, the AC50 was 6760 nM (active).

As for `CCCCCCCCCCCC[N+](C)(C)C`, the AC50 is 123 nM (active).

The record behind these values is PubChem BioAssay (EPA / NIEHS).
